Test results published in PubChem BioAssay AID1117319 (Southern Research Institute, 2015).
“And” between values parts separate entries of the source, which are not always exact repeats. Equal entries are not always repeated. In all, about 260,000 compounds went through this assay and about 1,500 (0.58%) were called active. Another 5% or so got no clear call; they are omitted.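 How the source made its calls: active means inhibition above a set limit at one or more doses, reproduced on every date tested; inconclusive means results disagree between test dates, or hit never tested in dose response; inactive means the rest.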 A selection follows. Measured potencies and affinities stand elsewhere.

Each molecule was assayed against Virion infectivity factor (Human immunodeficiency virus type 1 group M subtype B (isolate BH10)) + Virion infectivity factor (Human immunodeficiency virus type 1 group M subtype B (isolate BRU/LAI)) + Virion infectivity factor (Human immunodeficiency virus type 1 group M subtype B (isolate PCV12)) + Virion infectivity factor (Human immunodeficiency virus type 1 group M subtype B (isolate HXB2)) + DNA dC->dU-editing enzyme APOBEC-3G (Homo sapiens) (UniProt P69720+P69721+P69722+P69723+Q9HC16) (assay: inhibitors of Vif binding to APOBEC3G peptide, primary screen, biochemical, TR-FRET, GST-Vif 1-94, biotin-A3G peptide, dose response retest (AID 1117319;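 further: Vif residues 1-94 fused to GST binding biotinylated APOBEC3G peptide 110-148; 0% = full assay without inhibitor and 100% = GST in place of GST-Vif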)). Conditions: stronger effect = higher value.

inhibition, inactive:
O=C(CNC(=O)c1ccccc1F)OCCOc1cccc(Cl)c1 3.91%
Cc1ccc(CCNC(=O)C2CC(c3ccccc3C(F)(F)F)=NO2)cc1 (configuration not stated) -3.19%
COc1ccc(N)c2c1C(=O)c1ccccc1C2=O -29.2%
COc1ccc(-c2c(C#N)cnc(C)c2C)c(O)c1OC -2.84%
Cc1cccc(N2C(=O)c3ccc(Br)cc3C2=O)n1 1.11%
COc1ccc(C2=C(N)c3ccccc3C2=O)cc1 29%
COc1ccc(-c2c(N)cnc(C(=O)O)c2C)c(OCc2ccccc2)c1OC 2.47%
NC1=C(Br)C(=O)c2ncccc2C1=O 0.39%
COc1ccc(CC(=O)Nc2ccc(C(N)=O)cc2)cc1 15.2%
CCOc1ccc(N2C(=O)CC(N(Cc3ccco3)C(=O)CC)C2=O)cc1 (configuration not stated) 0.31%
Cc1c(N/C(=N/S(=O)(=O)c2ccc(F)cc2)c2ccccc2)c(=O)n(-c2ccccc2)n1C 0.73%
Cc1sc2nc(CSC(C)C(=O)NC3(C#N)CCCCC3)[nH]c(=O)c2c1C (configuration not stated) 9.91%
C[C@]12C=CC(=O)C=C1CCC1C2CC[C@@]2(C)C1CCC21OCCO1 (some centres not stated) -4.95%
C=C(C)COc1ccc2c(CC)cc(=O)oc2c1C -15.7%
COc1ccc(/C=C2/SC(=S)N(CCCC(=O)Nc3cccc(O)c3)C2=O)cc1 4.43%
O=C(CCCN1C(=O)/C(=C\c2cccs2)SC1=S)Nc1ccccc1O 3.84%
O=C(CCCN1C(=O)/C(=C\c2ccccc2)SC1=S)Nc1ccc(O)cc1 7.93%
O=C(CCN1C(=O)/C(=C/c2ccco2)SC1=S)Nc1ccc(O)cc1C(=O)O 20.3%
CCN1C=C(Cc2ccccc2C)C2=C(C1)C(c1ccccc1C)C(C#N)=C(N)O2 (configuration not stated) 3.15%
O=C(CCC(=O)Nc1ccccc1Cl)NNC(=O)Nc1cccc([N+](=O)[O-])c1 -2.42%
c1ccc(N2CCN(c3ncccn3)CC2)cc1 2.21%
c1ccc(N2CCN(c3cnccn3)CC2)nc1 -2.48%
Cc1ccc(Sc2ncccc2C(=O)O)cc1 1.95%
O=C(NCC(c1ccco1)N1CCCC1)c1cn(-c2ccccc2)nc1-c1ccc(F)cc1 (configuration not stated) -3.8%
C[C@H](NS(=O)(=O)c1ccccc1)C(=O)N1CCN(C(c2ccccc2)c2ccccc2)CC1 0.88%
COc1ccc(OC)c(NS(=O)(=O)c2ccc(Br)s2)c1 2.77%
Oc1cccc2ccc(N3CCOCC3)nc12 -8.55%
CC(C)(C)C(=O)Oc1cc(N)n(S(=O)(=O)c2ccccc2)n1 -2.72% and -3.77%
COc1ccc(CN(C(=O)c2cccs2)c2ccccc2C(=O)O)cc1 -12.9%
O=C1OCCC1Sc1ncnc2sc3c(c12)CCC3 (configuration not stated) 21.7%
CN(Cc1ccccc1)C(=O)COC(=O)C1CCN(S(=O)(=O)c2ccc3c(c2)OCCO3)CC1 -5.03%
Cc1ccc(C)c(/C(O)=C2\C(=O)C(=O)N(CCCN3CCOCC3)C2c2cccnc2)c1 (configuration not stated) -1.34%
COC(=O)c1[nH]c(C)c(/C(O)=C2\C(=O)C(=O)N(CCN3CCOCC3)C2c2ccco2)c1C (configuration not stated) 10.8%
CC(CCc1ccccc1)NC(=O)c1nnc(Cc2ccc(Cl)cc2)o1 (configuration not stated) -1.14%
CNCc1ccccc1Sc1cccc2ccccc12 -4.29%
Cc1ccc(O)c(Sc2cc(C)ccc2O)c1 3.64%
CNCc1ccccc1Sc1ccc(OC)cc1 4.31%
CNCc1ccccc1Sc1cccc(O)c1 -4.96%
O=C(COc1cc(F)ccc1[N+](=O)[O-])Nc1ccc2c(c1)OCO2 -6.99%
CNCCCOc1cccc(Oc2ccccc2)c1 9.66%
COc1cccc2cc(C(=O)c3ccccc3)oc12 -4.51%
O=C(Nc1ccc2c(c1)OCO2)c1cc2ncc(Br)cn2n1 6.91%
O=C(NCc1ccc2c(c1)OCO2)c1ccccn1 10.1%
O=C(NN1CCOCC1)c1cc(-c2ccc(Cl)c(Cl)c2)nc2ccccc12 -15.2%
CC1CC(OCC(O)CN2CCOCC2)CC(C)(C)C1 (configuration not stated) -2.99%
N#CCC(=O)Nc1ccc(C(=O)OC(C(=O)Nc2cc(C(F)(F)F)ccc2Cl)c2ccccc2)cc1 (configuration not stated) 6.13%
CCOC(=O)C(=NC1CCS(=O)(=O)C1)NNc1cc(Cl)ccc1Cl (configuration not stated) 11.7%
COC(=O)Cn1ncn2cccc2c1=O 31%
CCOC(=O)CCCn1ncn2c(cc3occc32)c1=O 7.22%
CC1CCCCC1NC(=O)CCNS(=O)(=O)c1ccc2c(c1)CCC(=O)N2 (configuration not stated) 6.16%
COC(=O)c1ccc(C)c(NC(=O)c2nn(C)c(=O)c3ccccc23)c1 0.46%
CCCn1nc(C(=O)Nc2cccc(C(=O)OC)c2)c2ccccc2c1=O 0.28%
CCN(C(=O)C1CCCCC1)c1nnc(-c2cccnc2)s1 -11.9%
O=C(C1CCN(S(=O)(=O)c2cccc3cccnc23)CC1)N1CCN(c2ccccc2)CC1 3.12%
O=C(C1CCCN1S(=O)(=O)c1cccc2cccnc12)N1CCc2ccccc2C1 (configuration not stated) 8.45%
O=C1CCCN1CCCNC(=S)Nc1cccc2ccccc12 30.4%
CC(C)OC(=O)CSc1nnc(-c2ccncc2)n1N -2.43%
O=c1cc(CN2CCCc3ccccc32)nc2sccn12 22%
O=c1cc(CN2CCc3ccccc32)nc2sccn12 23.2%
Cc1ccc(CCNc2ncnc(Cl)c2N)cc1 -3.15%
Cc1nn(C)cc1/C=N\NC(=O)c1ccc(Cn2cc(Cl)cn2)cc1 -3.19%
COc1cccc(C(C#N)N2N=C(C)CC2(C)C)c1O (configuration not stated) -2.38%
COc1cc(C(C#N)N2CCCCC2)ccc1O (configuration not stated) 7.46%
O=S(=O)(Nc1cccc(-n2cnnn2)c1)c1ccccc1F -7.41%
Oc1c(C=Nc2ccccc2)sc2ccccc12 -6.91%
COc1ccc(N=Cc2sc3ccccc3c2Cl)cc1 0.88%
CCCOc1ccc(NC(N)=O)cc1OCCC 0.61%
C=C1CCN([C@H](C(=O)NCc2ccc(OC)cc2)C(C)C)S(=O)(=O)c2ccccc21 2.28%
CCCn1nnc(NC(=O)c2ccc(-c3cc(Cl)ccc3Cl)o2)n1 3.66%
O=C(NNC(=O)c1ccc(Cl)c(Cl)c1)c1cccnc1 -10.1%
COCc1nnc(NS(=O)(=O)c2ccc(Cl)cc2)s1 -13.7%
Cc1cc[n+](CCC(=O)O)c2ccccc12 27.6%
Nc1ccc(S(=O)C(F)(F)F)cc1 (configuration not stated) -4.35%
Cc1ccnc2ccc(P(=O)(c3ccccc3)c3ccccc3)cc12 -4.5%
CC[n+]1ccc(C[n+]2ccccc2)c2ccccc21 31.8%
CC(C)CN(C(=O)COC(=O)Cc1c[nH]c2ccccc12)C1CCS(=O)(=O)C1 (configuration not stated) -1.62%
Cn1cnc([N+](=O)[O-])c1C(=O)Nc1cccc([N+](=O)[O-])c1 -0.16%
CCc1ccc(NC(=O)CSCc2ccc(C(=O)O)cc2)cc1 2.67%
O=C(/C(=C(\[O-])c1ccccc1)[n+]1ccc2ccccc2c1)c1ccc(Cl)cc1 -6.22%
Cc1cc(C)c(S(=O)(=O)Nc2cc(SCC(=O)O)c(O)c3ccccc23)cc1C 29.4%
Cc1ccc(C)c(S(=O)(=O)Nc2cc(SCC(=O)O)c(O)c3ccccc23)c1 30.9%
COC(=O)c1cc2sccc2n1CC(=O)Nc1ccc(OC)c(OC)c1OC -6.58% and -2.62%
C1CCc2nnc(-c3nnc4n3CCCCC4)n2CC1 -7.36%
Cc1ccc(-c2nnc3n2CCCCC3)cc1 32.1%
O=C(Nc1cccc2nsnc12)c1ccc2c(c1)OCO2 -0.24%
COc1cccc(OCC(O)CN2CCN(c3ccc(Cl)cc3)CC2)c1 (configuration not stated) 2.34%
COc1ccc(O)c(/C=N/c2sc(C)c(C)c2C#N)c1 10.1%
COc1ccc(S(=O)(=O)N2CCOCC2)cc1C(=O)Nc1cc(C)on1 2.2%
Cc1nn(-c2ccccc2)c(Cl)c1C1C(C#N)=C(N)Oc2c1c(C)nn2-c1ccccc1 (configuration not stated) 2.03%
CCOC(=O)C1=C(C)OC(N)=C(C#N)C1c1c(C)nn(-c2ccc(C)cc2)c1Cl (configuration not stated) 1.7%
CC(=O)c1cccc(OCc2cc(C(=O)N(C)Cc3nccs3)no2)c1 -3%
CC(C)(C)c1ccc(N2C(=O)CC(C/C=C/c3ccccc3)C2=O)cc1 (configuration not stated) -5.69%
O=C(COC(=O)c1ccc(S(=O)(=O)Nc2ccccc2)cc1)NCc1ccco1 3.75%
O=C(COC(=O)c1ccc(NS(=O)(=O)c2cccs2)cc1)NCC1CCCO1 (configuration not stated) -1.37%
CC1CC(=O)Nc2ccccc2N1C(=O)CN1C(=O)C(=O)N(C)C1=O (configuration not stated) 3.84%
CC(=O)Nc1ccc(/C=N/Nc2nncc3ccccc23)cc1 -1.2%
Cc1cccc(C)c1NC(=O)COC(=O)CN1C(=O)C2CCCCC2C1=O (configuration not stated) -6.55%
